Source: PubChem
Mcl1 Noxa PPI: Mcl-1/Noxa interaction inhibition; inhibition, % at 21.7 µM; TR-FRET Mcl-1/Noxa peptide binding, 2 h; hit rate 1.5% among 220,000;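 active = compounds that cut the protein-peptide binding signal by more than 50% relative to plate controls in a single-dose test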;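 note: His-tagged Mcl-1 with rhodamine Noxa BH3 peptide and terbium anti-His antibody; 0% = Mcl-1 plus Noxa peptide wells and 100% = peptide-only wells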
eIF4E 4G PPI: eIF4E/eIF4G interaction inhibition in translation initiation. P63073+Q04637. TR-FRET eIF4E-eIF4GI(517-606) binding, 2 h. inhibition, % at 21.7 µM. hit rate 0.37% among 220,000. AID 782;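 note: 0% = full FRET control wells and 100% = background wells lacking eIF4GI fragment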
Target sequence (P63073 whole entry, looked up, the tested form may be a part): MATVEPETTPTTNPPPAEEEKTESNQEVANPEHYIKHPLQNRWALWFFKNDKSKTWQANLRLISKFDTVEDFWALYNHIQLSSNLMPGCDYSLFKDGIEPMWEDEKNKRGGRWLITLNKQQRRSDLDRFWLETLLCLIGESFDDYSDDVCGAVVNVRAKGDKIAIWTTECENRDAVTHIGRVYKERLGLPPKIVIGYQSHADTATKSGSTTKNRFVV
Target sequence (Q04637 whole entry, looked up, the tested form may be a part): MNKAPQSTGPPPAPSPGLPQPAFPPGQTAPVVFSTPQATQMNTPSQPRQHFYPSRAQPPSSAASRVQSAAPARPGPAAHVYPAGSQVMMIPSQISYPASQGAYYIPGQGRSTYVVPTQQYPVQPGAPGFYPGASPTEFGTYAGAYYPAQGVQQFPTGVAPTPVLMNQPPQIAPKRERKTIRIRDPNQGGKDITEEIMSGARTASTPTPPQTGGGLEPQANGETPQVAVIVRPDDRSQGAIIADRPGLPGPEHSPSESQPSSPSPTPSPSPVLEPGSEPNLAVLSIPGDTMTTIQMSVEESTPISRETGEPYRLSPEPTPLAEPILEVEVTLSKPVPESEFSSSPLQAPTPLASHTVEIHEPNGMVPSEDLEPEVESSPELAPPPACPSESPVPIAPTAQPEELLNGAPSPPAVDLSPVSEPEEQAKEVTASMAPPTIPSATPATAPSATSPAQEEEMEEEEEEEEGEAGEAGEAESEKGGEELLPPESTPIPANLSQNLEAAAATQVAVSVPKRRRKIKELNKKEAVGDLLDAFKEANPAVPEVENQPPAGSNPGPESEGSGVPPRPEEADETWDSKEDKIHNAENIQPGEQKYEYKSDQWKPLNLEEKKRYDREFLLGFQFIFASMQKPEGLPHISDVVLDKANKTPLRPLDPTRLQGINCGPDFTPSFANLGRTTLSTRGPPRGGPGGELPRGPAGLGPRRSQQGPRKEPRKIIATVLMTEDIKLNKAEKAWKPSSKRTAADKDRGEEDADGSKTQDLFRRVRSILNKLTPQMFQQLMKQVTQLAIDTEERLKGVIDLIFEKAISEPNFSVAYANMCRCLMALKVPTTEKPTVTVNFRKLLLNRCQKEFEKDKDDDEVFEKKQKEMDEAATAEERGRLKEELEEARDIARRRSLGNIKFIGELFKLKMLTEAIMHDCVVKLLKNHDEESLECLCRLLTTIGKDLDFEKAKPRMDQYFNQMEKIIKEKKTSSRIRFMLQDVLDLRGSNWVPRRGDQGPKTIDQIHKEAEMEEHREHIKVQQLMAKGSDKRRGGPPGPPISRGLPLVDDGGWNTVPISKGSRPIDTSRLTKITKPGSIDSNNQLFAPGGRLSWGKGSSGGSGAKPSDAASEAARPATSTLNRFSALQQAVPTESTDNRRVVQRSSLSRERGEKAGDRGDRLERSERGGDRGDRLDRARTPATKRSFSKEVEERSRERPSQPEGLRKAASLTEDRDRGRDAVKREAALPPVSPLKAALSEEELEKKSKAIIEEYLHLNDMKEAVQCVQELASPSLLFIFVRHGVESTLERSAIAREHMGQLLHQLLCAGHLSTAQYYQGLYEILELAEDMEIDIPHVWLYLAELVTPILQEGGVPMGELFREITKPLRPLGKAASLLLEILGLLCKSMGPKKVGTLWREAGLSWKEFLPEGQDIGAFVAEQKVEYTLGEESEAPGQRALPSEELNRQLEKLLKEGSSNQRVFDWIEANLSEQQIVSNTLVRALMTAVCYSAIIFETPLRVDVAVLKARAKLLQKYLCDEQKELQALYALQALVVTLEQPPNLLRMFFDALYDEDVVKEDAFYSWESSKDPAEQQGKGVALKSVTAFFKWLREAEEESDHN
14-3-3 Bad inh: disrupts binding of bovine 14-3-3 zeta to phospho-Bad peptide; AID 781; hit rate 0.71% among 220,000; TR-FRET 14-3-3zeta/Dy647-pBad peptide displacement, 1 h; P63103; inhibition, % at 21.7 µM;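 active = inhibition above about 70%, limit read from the data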;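 note: 0% = full 14-3-3 plus peptide FRET controls and 100% = background without 14-3-3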
Mcl1 Bid PPI: Mcl-1/Bid interaction inhibition. Q07820. TR-FRET Mcl-1/Bid-Dy647 peptide binding, 1536-well. inhibition, % at 21.7 µM. hit rate 0.97% among 220,000;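 active = compounds that cut the binding signal by more than half at the single screening dose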;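 note: His-tagged Mcl-1 with europium anti-His antibody binding Bid BH3 peptide; 0% = Mcl-1 plus peptide wells and 100% = peptide-only wells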
NCF1 inh: blocks human p47phox regulatory protein of NADPH oxidases; P14598; p47phox/p22phox peptide binding, fluorescence polarization, 2 h; inhibition, % at 24.7 µM; hit rate 0.53% among 220,000; AID 1274;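 note: 0% = p47phox with labelled peptide and 100% = labelled peptide alone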
Mcl-1 Bim block: disrupts Bim peptide binding to human Mcl-1; Bead-based flow cytometry, Bim peptide-Mcl-1 binding; inhibition, % at 10 µM; hit rate 0.1% among 190,000; AID 1009; in the data active = inhibition above about 40%;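 note: 0% = no compound tracer wells and 100% = peptide blocker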
The depositor's hits bear a star; nt = no result shown; + = active, no number; [ ] = dose if it differs, or a comment. Rows were chosen to be rich in hits. Some 3.3% of all compounds tested hit in one or more screens of this group.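 Rule for the calls, unless noted: active = inhibition above about 30% (limit read from the data); inactive = the rest.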

SMILES | Mcl1 Noxa PPI | eIF4E 4G PPI | 14-3-3 Bad inh | Mcl1 Bid PPI | NCF1 inh | Mcl-1 Bim block
CCCOc1ccc(C(=O)NCC(c2ccco2)N(C)C)cc1OC (centres undefined) | -11.1 | 1.9 | -10.8 | 94.8* | -19.3 | -5.0
CCN(CC)c1ccc(NC(=O)COC(=O)c2cccs2)cc1 | 29.5 | -8.6 | -9.8 | -23.0 | -0.4 | -5.0
CCn1ccnc1CN(C)Cc1nc(Cc2cccc(C(F)(F)F)c2)no1 | 0.5 | 0.7 | -10.1 | 0.6 | 0.7 | -4.0
CN(C)N1C(N)=C(C#N)C(c2cccnc2)C2=C1CC(C)(C)CC2=O (centres undefined) | 21.8 | 2.9 | -15.3 | 61.7* | 4.9 | -4.0
O=C(COc1ccccc1C(=O)NCC1CCCO1)Nc1ccc(Br)cc1 (centres undefined) | -0.8 | -4.5 | 8.5 | 2.1 | 15.7 | -2.0
CCOc1ccc(/C=C/C2=Cc3c(sc(NC(=O)CSc4n[nH]c(N)n4)c3C#N)C(C)(C)C2)cc1 | 7.0 | 2.5 | -9.6 | -30.2 | 12.6 | 5.0
CCOCCCNCC(=O)Nc1ccccc1N1CCOCC1 | 22.4 | -4.9 | 71.0* | 42.1 | -26.6 | 0.0
O=C(NC1CCCC1)C1CC(c2ccc(F)cc2)=NO1 (centres undefined) | -4.6 | -2.2 | -2.0 | -12.6 | 60.2* | 0.0
Fc1ccc(-c2cc3nc(-c4ccccc4)cc(N4CCN(CCN5CCOCC5)CC4)n3n2)cc1 | 12.4 | 1.7 | 28.4 | -1.8 | -14.9 | -2.0
O=C(NC1CCCCC1)C(c1cccnc1)N(C(=O)CCl)c1cccc(Cl)c1 (centres undefined) | -11.1 | 6.9 | 2.8 | -1.0 | 3.3 | -4.0
COc1ccccc1NC(=O)CSCc1nc2ccccc2[nH]1 | 13.4 | -4.2 | 3.6 | 51.6* | -1.4 | -4.0
CNCc1ccccc1Sc1cccc(O)c1 | 13.1 | 21.7 | 4.9 | -27.5 | -16.5 | -4.0
Cc1ccc2[nH]c3c(c2c1)CCN1C(=O)OC(C)(C)C31C (centres undefined) | 67.9* | -6.3 | -6.2 | -18.6 | -12.2 | -1.0
O=C1OCC2OC(O)C(O)C(O)C2OC(=O)c2cc(O)c(O)c(O)c2-c2c(O)c(O)c3oc(=O)c4c(c(O)c(O)c5oc(=O)c2c3c54)-c2c1cc(O)c(O)c2O (centres undefined) | 104.7* | 34.4* | 75.2* | -9.8 | 0.7 | nt
CCCCCCOc1ccc(/C(C)=N/NC2=NCCN2)cc1[N+](=O)[O-] | 29.9 | -19.0 | -60.6 | -16.4 | 51.4* | 0.0
Cc1noc(NS(=O)(=O)c2ccc(N3Cc4ccccc4C3=O)cc2)c1C | 14.2 | 0.8 | +[fluorescence artefact?] | -29.3 | 1.0 | -1.0
COc1cc(-c2nc3ccccn3c2/N=C/c2ccccc2)ccc1O | 14.3 | 1.3 | -25.6 | -20.4 | -14.2 | -5.0
N#C/C(=N\Nc1ccccc1F)c1nc(-c2ccccc2)cs1 | 2.6 | 0.8 | -7.5 | 3.6 | -4.6 | 0.0
Cc1ccc2nc(NC(=O)c3cccc(-c4cc5ccccc5oc4=O)c3)sc2c1 | 31.5 | -25.0 | 59.4 | 74.8* | 23.2 | -1.0
COc1ccc(C2=C/C(=C\c3ccc(OC(C)=O)cc3)C(=O)O2)cc1 | 22.1 | -0.6 | 10.9 | -11.9 | -13.3 | 0.0
O=c1c(C=NCCCO)c(-c2ccccc2)[nH]n1-c1nc2ccccc2s1 | 33.2 | -0.4 | 71.0* | 61.5* | -29.9 | -1.0
c1ccc2c(c1)ncn2CCCCOc1ccc2c(c1)CCC2 | 39.1 | 4.6 | 58.6 | 68.6* | -11.0 | -1.0
CN(C)c1ccc(C(CNC(=O)c2ccccc2F)c2c[nH]c3ccccc23)cc1 (centres undefined) | 65.8* | -1.9 | -1.1 | -2.5 | 2.2 | 27.0
CCNc1nc(-c2ccc(OC(F)F)cc2)c(C)s1 | 6.2 | 0.4 | -0.2 | -23.0 | 3.5 | 0.0
CN(C)S(=O)(=O)c1cccc(-c2nnc(SCC(=O)NCCCCCC(=O)O)n2-c2ccc(F)cc2)c1 | 27.5 | -3.3 | -1.1 | -26.0 | 4.5 | -4.0
O=C(c1ccccc1Cl)N1CCSCC1 | -5.8 | -5.5 | 1.5 | -10.0 | -0.7 | nt
CCc1ccc(NC(=O)COc2ccc(/C=C(/C#N)c3nc4ccccc4[nH]3)cc2OC)cc1 | 34.3 | -3.0 | 58.8 | 55.7* | 2.4 | -13.0
COc1ccc(/C=N/NS(=O)(=O)c2ccc(C)cc2)cc1OC(=O)c1ccccc1 | -11.7 | 0.3 | 0.9 | -18.7 | -10.3 | 4.0
CCCN(Cc1cc(=O)[nH]c2ccccc12)C(=O)CC | -1.0 | 5.1 | 76.0* | 2.6 | 0.1 | nt
